# Screens deposited in PubChem BioAssay by National Center for Advancing Translational Sciences (NCATS).
# This is a sample that favours compounds with a hit; in the whole collection about 8% have one here.
# FMDV inh: foot and mouth disease virus antiviral activity | FMDV antiviral cell-based qHTS | Potency, µM (highest dose often 57.9 µM), most hits filed as inhibitors | actives 1.2% (n = 410,000) | AID 1159524; calls by dose curve; tested in HEK293T cells; note: read-out not given here; nearly all actives have a fitted effect of over 45% in size
# HCV inh: HCV inhibition; Huh7.5.1 HCVcc-Cre infection, luciferase reporter, 44 h; Potency, µM (highest dose often 41.8 µM), most hits filed as inhibitors; actives 3.4% (n = 340,000); active = well fitted inhibition curve with a large enough effect; inconclusive = small, poorly fitted or top-dose-only effect, or another doubt; inactive = no such curve, though single readings can be large or run the other way
#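 Antiviral activity was scored by luciferase reporter output from cells infected with HCVcc-Cre (~0.5 moi) in presence of compound, 44 h infection period, cells seeded 1,000/well 4 h prior.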
# Lassa entry inh: Lassa virus entry inhibition. Lassa virus pseudotype entry inhibition, cell reporter. Potency, µM (series often up to 37.9 µM), hits mostly inhibitors. actives 1.2% (n = 300,000). AID 540256; calls by dose curve; tested in HEK293 cells; note: nearly all actives have a fitted effect of over 50% in size
# HCMV inh: human cytomegalovirus inhibition | HFF cells, HCMV-luciferase reporter, 72 h; hits give low values | activity change, negative = inhibition, % at 57.5 µM | actives 4.5% (n = 410,000) | AID 1259415; in the data active = activity change below about -60%; inconclusive = no clear call, values can overlap the other calls; inactive = above about -39%
#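 After 16 h attachment at 37C, HFF cells received test compound and HCMV-luciferase (1 PFU/cell); reporter luminescence read 72 h later, data normalized against buffer-only and known inhibitor Salinomycin.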
# SARS PLP yeast: SARS-CoV PLP inhibition in yeast; S. cerevisiae expressing SARS-CoV PLpro, growth rescue; Potency, µM (titrated, usually from 32.9 µM), usual class: activators; actives 0.19% (n = 330,000); AID 485353; calls by dose curve; note: nearly all actives have a fitted effect of over 55% in size
# MARV entry inh: Marburg virus entry inhibition; Marburg virus pseudotyped entry inhibition, cell reporter; Potency, µM (titrated, usually from 37.8 µM), usual class: inhibitors; actives 1.8% (n = 300,000); AID 540276; calls by dose curve; tested in HEK293 cells
# Hits are given with their value; – = inactive; ? = inconclusive; · = not tested or not shown.
SMILES,FMDV inh,HCV inh,Lassa entry inh,HCMV inh,SARS PLP yeast,MARV entry inh
c1ccc(-c2ccccc2OCCCCN2CCCCC2)cc1,–,?,?,?,–,7.1µM
COc1ccc(C)cc1NC(=O)N1CCCn2nc(C)cc21,–,·,–,–,·,·
Cc1ccc(OCC(=O)Nc2ccc(OCc3cc(=O)n4cccc(C)c4n3)cc2)cc1C,–,·,–,–,·,·
CN(CCCN1c2ccccc2CCc2ccccc21)CC(=O)c1ccc(Cl)cc1,–,·,·,·,·,·
CS(=O)(=O)c1ccc(C(=O)Nc2cccc(-c3nc4ccccc4[nH]3)c2)cc1,?,?,·,–,–,·
Cc1ccc(C(=O)Nc2ccc3c(c2)OCO3)o1,–,–,–,–,–,–
C[C@H]1[C@@H](c2ccccc2)Oc2c(Cl)cccc2S(=O)(=O)N1Cc1ccc(Cl)cc1,·,·,–,·,·,·
CCC[C@H]1[C@@H](NC(=O)NCc2ccco2)CC[C@@]23CCCN2C(=O)CCC[C@@H]13,·,·,·,–,·,·
CCn1cc(C(=O)NCCCN2CCCC2)c(=O)c2cc(S(=O)(=O)N3CCc4ccccc4C3)ccc21,–,14.1µM,–,–,–,?
Cc1cc(C(=O)COc2ccc(C#N)cc2)c(C)n1-c1ccc2c(c1)OCO2,?,–,–,-65.7,–,–
CC(=O)c1c(N2CCN(c3ccc(F)cc3)CC2)nc(=S)n(Cc2ccccc2)c1C,?,?,–,-68,–,?
Cc1ccccc1NC(=O)CSc1ccc(-c2cccs2)nn1,–,·,–,–,·,·
COc1ccc(CCNC(=O)c2ccccc2NC(=O)C2=C(C)OCCS2)c(OC)c1,–,10µM,·,–,–,·
CCOC(=O)/C(C#N)=C\c1cn(C)c2ccccc12,–,–,–,–,–,–
COCCN1Cc2cccc(C(=O)Nc3cccc(-c4nc5ccccc5[nH]4)c3)c2C1=O,–,?,?,-69,–,?
CC(C)c1ccc(N2C(=O)NC(=O)/C(=C\c3cnc(-c4ccccc4)nc3)C2=O)cc1,–,–,–,-88,–,–
O=c1c2cnn(-c3ccccc3)c2nc(-c2cccs2)n1-c1cccc(Cl)c1,?,?,–,-76,–,?
CC1c2ccccc2-c2ccccc2N1C (stereo not given),–,13µM,–,–,·,–
COc1ccc(-n2ncc(Cl)c(Cl)c2=O)cc1,8.9µM,3.5µM,?,-101,–,?
O=C(NC1(C(=O)NC2CCCCC2)CCCCC1)c1ccccn1,–,–,–,–,–,–
Cc1ccc(N2C(=O)NC(=O)/C(=C/c3cnc(-c4ccccc4)nc3)C2=O)cc1C,–,–,–,–,13µM,–
Cc1nn(C(C)(C)C)c(C)c1/C=N/OC(=O)Nc1ccc(Cl)cc1,5.6µM,?,?,-101,–,?
O=C(Nc1ccc(C(F)(F)F)cc1)c1cnc(N2CCN(c3ccccn3)CC2)c2ccccc12,7.08µM,–,–,–,–,–
COC(=O)CC1c2ccccc2C=C(C=Cc2ccc3c(c2)OCO3)N1C(=O)OC (stereo not given),·,·,?,·,·,–
O=c1[nH]c2ccccc2c2ccccc12,–,14µM,–,–,–,?
SMILES,FMDV inh,HCV inh,Lassa entry inh,HCMV inh,SARS PLP yeast,MARV entry inh
Cc1ccc(CCNC(=O)CN2C(=O)COc3ccc(S(=O)(=O)N4CCCCCC4)cc32)cc1,–,·,–,–,·,·
Cc1cccc(N2C(=O)NC(=O)/C(=C\c3cnc(-c4ccccc4)nc3)C2=O)c1,–,11µM,–,–,–,?
COc1cccc(N2CCN(C(=O)C3CCN(S(=O)(=O)c4cn(C)cn4)CC3)CC2)c1,–,·,–,–,·,·
COc1ccc(-c2nc3cnc(N(C)C)nc3n(C)c2=O)cc1,–,·,·,·,·,·
COc1cc(C(=O)NC2CCCc3c2cnn3-c2ccccc2F)cc(OC)c1OC (stereo not given),?,8.9µM,–,-62,–,?
COc1ccc(/C=N/Nc2cc(C)nc(NS(=O)(=O)c3ccc(C)cc3)n2)cc1,–,–,–,-62,–,–
COc1ccc2c3c(n(C)c2c1)[C@@H](CO)N(Cc1cc(F)ccc1F)CC31CN(C(C)=O)C1,·,·,·,–,·,·
CCCOc1ccc(C(=O)Nc2cccc(-c3nc4ccccc4[nH]3)c2)cc1,?,·,–,-88,·,–
CN(c1ccc(C(=O)NC2CCCC2)cc1)S(=O)(=O)c1ccc(Cl)cc1,–,–,–,–,–,–
COCCN1Cc2cccc(C(=O)Nc3ccc(-c4nc5ccccc5[nH]4)cc3)c2C1=O,–,–,–,–,–,?
c1ccc(-c2ccccc2OCCCN2CCCCCC2)cc1,–,?,·,-72,–,·
Cc1nc2nc(SCC(=O)N(C)Cc3ccccc3)nn2c(C)c1Cc1ccccc1Cl,–,·,–,–,·,–
O=C(Nc1ccc(SC(F)F)cc1)c1cc(-c2ccc3c(c2)OCCO3)on1,?,·,?,-66,·,–
Cc1cccc(NC(=O)c2cccc(OC(=S)N3CCOCC3)c2)c1,–,?,?,–,–,–
CN1C2CCC1CC(N(CCc1ccccc1)C(=O)c1ccc(Cl)cc1)C2 (stereo not given),–,–,·,–,–,·
COc1ccc(CN2CCCC(C(=O)c3ccc(Cl)cc3)C2)cc1Cn1cccn1 (stereo not given),–,10µM,10µM,–,–,2.8µM
O=C(Nc1cccc(F)c1)NC1(C(=O)N2CCC(O)CC2)CCCCC1,–,–,?,-99,–,?
CCc1cccc2[nH]c3cc([N+](=O)[O-])ccc3c12,–,?,–,-61.2,–,–
CCOC(=O)CSc1nc2ccc(NC(=O)CSc3nnnn3Cc3ccccc3)cc2s1,–,–,–,–,–,–
O=C(c1cnc(N2CCN(c3ccccn3)CC2)c2ccccc12)N1CCN(c2cccc(Cl)c2)CC1,8.91µM,5.01µM,?,-94.1,–,?
CC(=O)c1c(C)[nH]c(C(=O)CSc2nnc(-c3ccccc3)n2Cc2ccc3c(c2)OCO3)c1C,–,?,–,–,–,?
Cc1ccc2sc(N(Cc3cccnc3)C(=O)CCOc3ccccc3)nc2c1C,–,·,–,?,·,·
Cc1ccc(OCCCCn2c(-c3ccc(Cl)cc3)nc3ccccc3c2=O)cc1,–,·,–,–,·,–
Cc1nc(C)c(C(=O)NCCC(c2ccccc2)c2ccccc2)o1,?,10µM,?,?,–,–
Cc1cccc(NC(=S)NCCc2c[nH]c3ccccc23)c1,–,–,?,-80,–,?
Cc1ccccc1OCCOCCN1CCCCCC1,–,–,–,?,–,10µM
O=C(CCSCc1ccc(Cl)cc1)NC1CCCC1,–,–,?,-102,–,–
Cc1ccc(NC(=S)NCCC(c2ccccc2)c2ccccc2)c(C)c1,–,11µM,?,-62,–,?
Cc1cc2c(n1-c1ccc(C(=O)NCC(C)c3ccccc3)cc1)CCCC2 (stereo not given),–,·,–,-61,·,·
Cc1ccccc1C1(CC(=O)N2CCCCC2C)CC(=O)N(Cc2cccnc2)C1=O (stereo not given),–,·,·,·,·,·
